Bioassay records (PubChem)
G9a inh – blocks human histone lysine methyltransferase G9a; G9a H3K9 monomethylation, AlphaScreen, 2 h; Potency, µM (titrated, usually from 102 µM), inactives show at the top dose activity, negative = inhibition, most hits filed as inhibitors; hit rate 8.8% among 350,000; AID 504332; further: on the % scale 0 is the no-effect control and ±100 the full control effect; nearly all actives have a fitted effect of over 75% in size
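Step 1: enzyme (final 20 nM) with compound, 15 min RT. Step 2: substrate peptide 500 nM and SAM 20 uM, 2 h RT. Step 3: anti-H3K9me1 antibody and AlphaScreen beads, 10 min, then plate read.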
HP1b binding inh – HP1-beta chromodomain-methylated histone interaction inhibition; P83916; AlphaScreen HP1-beta / biotin-H3K9me3 peptide binding; Potency, µM (titrated, usually from 114 µM), for inactives: top-dose activity change, negative = inhibition, usual class: inhibitors; hit rate 0.56% among 390,000; further: nearly all actives have a fitted effect of over 70% in size
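AlphaScreen: HP1-beta (50 nM) preformed 30 min with biotin-H3(1-18)K9me3 peptide (50 nM) in PBS pH 7.4, 0.01% Tween-20. Compound added for 30 min at RT, then streptavidin donor/nickel chelate acceptor beads (10 ug/mL) for 30 min.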
L3MBTL1 block – L3MBTL1 (human) inhibition; Q9Y468; AlphaScreen L3MBTL1–H3K9me1 peptide binding; Potency, µM (top dose mostly 57.1 µM), for the others: at the top dose activity, negative = inhibition, most hits filed as inhibitors; hit rate 0.66% among 230,000; AID 485360; further: on the % scale 0 is the no-effect control and ±100 the full control effect; nearly all actives have a fitted effect of over 60% in size
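L3MBTL1 (50 nM) pre-complexed 30 min with biotinylated H3(1-15)K9me1 peptide (75 nM), then compounds added for 30 min at room temperature; AlphaScreen streptavidin donor/nickel chelate acceptor beads (10 ug/mL final) read after 30 min dark incubation.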
Sfp PPTase inh – blocks B. subtilis Sfp PPTase activity; Q9F4F7; Biochemical Sfp PPTase activity, qHTS; Potency, µM, without a hit: largest response in the series, negative = inhibition, most hits filed as inhibitors; hit rate 3.5% among 310,000;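 further: the enzyme is Sfp with the accession as filed and its product quenches rhodamine fluorescence; 0% = enzyme reaction without inhibitor and -100% = no enzyme wells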
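Buffer: 50 mM Hepes-Na pH 7.6, 10 mM MgCl2, 0.01% Nonidet P-40, 0.01% BSA. Enzyme 15 nM, pre-exposed to compound 15 min; substrates then added and fluorescence change tracked over 30 min.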
BAZ2B block – blocks human BAZ2B; Q9UIF8; AlphaScreen BAZ2B-H3K14Ac peptide displacement; Potency, µM (highest dose often 114 µM), without a hit: at the top dose activity change, negative = inhibition, most hits filed as inhibitors; hit rate 4.4% among 360,000; AID 504333; further: on the % scale 0 is the no-effect control and ±100 the full control effect; nearly all actives have a fitted effect of over 60% in size
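BAZ2B 50 nM plus b-H3(5-23)K14Ac 50 nM, PBS pH 7.4/0.01% Tween-20, 30 min RT; compound added (max 110 uM), 30 min RT; streptavidin donor/Ni-chelate acceptor beads 10 ug/mL final, 20 min dark; AlphaScreen read.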
JMJD2A Tudor inh – inhibitors of human JMJD2A Tudor domain. hit rate 4.4% among 390,000. Potency, µM (series often up to 114 µM), inactives show top-dose activity change, negative = inhibition, actives largely listed as inhibitors. AID 504339. AlphaScreen JMJD2A-Tudor / H3K4me3 peptide binding. O75164; further: on the % scale 0 is the no-effect control and ±100 the full control effect; nearly all actives have a fitted effect of over 50% in size
The depositor's hits bear a star; ? = inconclusive; . = no result shown; [ ] = remark or other dose. In the library only some 12% were active in any assay of this set; here they are far more common. The call rests on the fitted dose curve; in most records, active means well fitted curve in the direction sought with a large enough effect; inconclusive means small, poorly fitted or top-dose-only effect, or another doubt; inactive means no such curve, though single readings can be large; an effect the other way counts as inactive or inconclusive. Potency means the concentration at half of the fitted maximal effect.

SMILES | G9a inh | HP1b binding inh | L3MBTL1 block | Sfp PPTase inh | BAZ2B block | JMJD2A Tudor inh
CCOC(=O)c1c(NC(=O)c2cc(-c3cccc(Cl)c3)on2)sc(C)c1C | 12.6µM* | 9.0% | . | . | -0.7% | 6.1%
CCOC(=O)c1c(C)[nH]c(C2=NNC(=Nc3ccc(OCC)cc3)SC2)c1C | ? | ? | -12.0% | 79.4µM* | 50.1µM* | 56.2µM*
Cc1cccc(N2CCN(C(=O)c3cc4ccc5cccnc5c4[nH]3)CC2C)c1 (centres undefined) | ? | -14.2% | . | . | 28.2µM* | 28.2µM*
CCCCCCCCCCCCCC[n+]1ccc(C)cc1 | ? | . | . | 56.2µM* | . | .
O=C(O)Cc1sc(NCc2ccco2)nc1-c1ccccc1 | . | 12.4% | 36.8% | 25.1µM* | ? | -24.7%
CCc1ccc(C(=O)c2cn(CC(=O)Nc3ccc(OC)cc3)c3cc4c(cc3c2=O)OCCO4)cc1 | 0.7%[59 µM] | 21.7% | . | . | 1.3% | -11.9%
O=C(c1ccco1)N1CCN(C(=O)c2cc(-c3ccccn3)nc3ccc(Cl)cc23)CC1 | ? | -15.4% | 9.4%[11.4 µM] | 15.8µM* | -30.3% | -6.3%[57.1 µM]
Nn1c(-c2ccccc2)nc2cc(Cl)ccc2c1=O | 44.7µM* | 45.9% | -9.5% | 11.7% | 4.2% | -22.7%
CCN(CC)CCn1c2ccccc2c(=O)c2c(O)ccc(O)c21 | . | 39.8µM* | . | . | . | 44.7µM*
CCc1ccc(C(=O)c2cn(CC(=O)Nc3cc(OC)cc(OC)c3)c3ccc(CC)cc3c2=O)cc1 | 13.0%[59 µM] | 25.8% | . | . | 6.5% | -9.9%
COc1cc(C(=O)N(Cc2ccc(F)cc2)Cc2ccco2)cc(OC)c1OC | -32.8%[59 µM] | 7.0% | . | . | -16.3% | -28.3%
Cc1cccc(C(=O)Nc2ccc(C(=O)OCc3cc(=O)n4c5c(sc4n3)CCCC5)cc2)c1 | 15.5%[59 µM] | 14.6% | . | . | -10.9% | -11.3%
CC(C)CN(C(=O)COC(=O)c1ccccn1)c1c(N)n(Cc2ccccc2)c(=O)[nH]c1=O | 44.7µM* | -13.0% | -2.9% | . | ? | 6.31µM*
CN(C)c1ccnc(C(=O)O)c1 | 4.47µM* | 1.2% | . | 56.2µM* | 22.4µM* | 0.708µM*
CCCc1c(C(=O)OCC)sc(N)c1C#N | ? | ? | 56.7% | 63.1µM* | ? | -9.0%
Cc1ccc2nc(SCC(=O)NC3CC3)[nH]c2c1 | 20.3% | 15.9% | . | -3.4% | -25.7% | -4.6%
Cc1ccc(-c2csc3n[nH]c(=S)n23)cc1 | 1.41µM* | ? | 3.6% | 12.6µM* | 28.2µM* | 1.12µM*
CCc1nnc(NC(=O)CSc2nnc(C)n2-c2ccc(C)cc2)s1 | 19.7%[12.7 µM] | 21.3% | . | 11.0% | -22.5% | -13.5%
CCOC(=O)c1cccc(NC(=O)CCCn2c(C)c3cnn(-c4ccccc4)c(=O)c3c2C)c1 | -25.1%[59 µM] | -8.6% | . | . | -30.0% | ?
CCOc1ccc2c(O)csc2c1 | ? | -11.1% | -6.5% | 50.1µM* | -11.1% | ?
O=C(O)c1ccc(NC2=C/C(=N/S(=O)(=O)c3ccccc3)c3ccccc3C2=O)cc1 | 12.6µM* | ? | . | -10.6% | 20µM* | 50.1µM*
O=C1c2ccccc2C(=O)N1CCOc1ccccc1Br | 115.6% | 106.1% | . | 1.1% | 25.1% | 53.8%
Cc1ccc(C)c(NC(=O)Cn2c(=O)n(CCC(C)C)c(=O)c3cccnc32)c1 | 7.6%[59 µM] | 81.7% | . | . | 6.7% | 6.5%
CCOC(=O)C(Cc1ccc(NC(=O)/C(=C/c2ccccc2)NC(=O)c2ccccc2)cc1)N1C(=O)c2ccccc2C1=O (centres undefined) | 5.2%[59 µM] | 9.8% | 2.8% | 16.8% | 12.7% | -20.8%
CSCC[C@@H](C(=O)NCc1cccs1)N1Cc2ccccc2C1=O | 50.1µM* | 7.8% | . | 15.9% | -9.4% | -22.9%
SMILES | G9a inh | HP1b binding inh | L3MBTL1 block | Sfp PPTase inh | BAZ2B block | JMJD2A Tudor inh
Cc1nnc(NS(=O)(=O)c2ccc(N=Nc3ccc(N)nc3N)cc2)s1 | . | ? | . | . | . | 50.1µM*
COc1ccc(-n2cccc2/C=C/[N+](=O)[O-])cc1 | 39.8µM* | 44.7µM* | -5.4% | ? | 35.5µM* | 44.7µM*
Cc1ccc(CNC(=O)CSc2nc3ccccc3[nH]2)cc1 | 25.1µM* | 54.2% | . | -9.9% | -20.0% | -11.6%
CCOc1ccc(NC(=O)Cn2ccn(-c3ccc(F)c(F)c3)c(=O)c2=O)cc1 | 2.9%[59 µM] | 16.1% | . | . | -15.2% | -14.8%
COC(=O)[C@@]1(C)C[C@@H]1[C@@H](NC(=O)[C@@]1(C)C[C@@H]1[C@@H](NC(=O)[C@@]1(C)C[C@@H]1[C@@H](NC(=O)[C@@]1(C)C[C@@H]1[C@@H](NC(=O)OCc1ccccc1)c1ccccc1)c1ccccc1)c1ccccc1)c1ccccc1 | . | . | . | 38.9% | . | .
CC(=O)N[C@H]1C(O[C@@H]2O[C@H](C[C@@H](O)[C@H]3O[C@@H](N4CCC(=O)NC4=O)[C@H](O)[C@@H]3O)[C@H](O)[C@H](O)[C@H]2NC(=O)/C=C/CCCCCCCCCCC(C)C)OC(CO)[C@@H](O)[C@@H]1O (some centres undefined) | -31.3%[59 µM] | . | . | 3.9% | . | .
O=C(NC(=S)NCCCN1CCOCC1)c1ccco1 | 39.8µM* | 23.8% | . | -17.1% | -17.7% | -7.6%
CS(=O)(=O)NCCCNc1ccc(C(F)(F)F)cc1[N+](=O)[O-] | -21.1% | 9.5% | . | 3.2% | -32.6% | -14.0%
Cc1nn(CC(=O)OC(C)C(=O)Nc2ccccc2[N+](=O)[O-])c(C)c1[N+](=O)[O-] (centres undefined) | 79.4µM* | -6.5% | -1.1% | -11.0% | 5.0% | -15.1%
Cc1ccc(Nc2nc(-c3ccccc3)c(CC(=O)O)s2)cc1 | 44.7µM* | -23.0% | 11.1% | 0.3% | -26.7% | 2.3%[11.4 µM]
COc1ccc(/C=C/C(=O)N2CCC(c3nc4ccccc4o3)CC2)cc1OC | -7.0%[59 µM] | 6.5% | . | . | -17.9% | -23.8%
Cc1ccc(-c2onc(C)c2C)cc1S(=O)(=O)Nc1ccc(Cl)cn1 | 4.8%[59 µM] | 47.3% | . | . | 0.8% | -1.0%
Cc1cc2nc(-c3ccc(OCc4ccccc4F)cc3)cc(C(F)(F)F)n2n1 | 18.3%[59 µM] | 78.3% | . | . | 6.3% | 16.8%
